NCOA3 inh: inhibits human SRC3 coactivator; Q9Y6Q9; HEK293 GAL4-SRC3 luciferase reporter, luminescence; inhibition, % at 3.6 µM; 360,000 compounds, 0.17% hits; AID 588352;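 active means inhibition above a per-campaign cutoff, the mean of all compounds plus 3 SD, cut at about 60% in these data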;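 further: 0% = DMSO-treated cells and 100% = gossypol-treated cells at 36 µM; higher means less SRC3-driven luciferase light from the GAL4 reporter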
GalR3 antagonist: antagonists of human GalR3. O60755. HEK293 GalR3-CNG cAMP membrane potential fluorescence; galR3 body fused to GalR1 C-terminus. inhibition, % at 3 µM. 360,000 compounds, 0.44% hits. AID 651719;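 active means inhibition above the screen-wide average plus 3 SD, cut at about 13% in these data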;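 further: forskolin and galanin both at EC90 stimulate the cells; cAMP rise reported by CNG channel membrane potential dye signal; 0% = forskolin plus galanin with DMSO and 100% = forskolin alone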
LRH-1 inv ag: suppresses constitutive activity of human LRH-1. O00482. HEK293T StAR-luciferase reporter, LRH-1 transfected, 24 h. inhibition, % at 3.6 µM. 360,000 compounds, 0.13% hits. AID 602396;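 active means inhibition above the mean inhibition of all tested compounds plus 3 SD, cut at about 73% in these data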;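 further: 0% = DMSO wells and 100% = reporter-only cells lacking LRH-1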
NR2F2 inh: NR2F2 (human) inhibition, primary screen. P24468. HEK293T NGFI-A luciferase reporter, luminescence. inhibition, % at 8.6 µM. 370,000 compounds, 0.7% hits;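 active means inhibition above a per-plate cutoff, mean inhibition of test wells between control levels plus 3 SD, cut at about 38% in these data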;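 further: cells cotransfected with COUP-TFII expression vector driving the NGFI-A reporter; 0% = median of COUP-TF2 test wells and 100% = reporter-only cells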
SRC1 inh: inhibits human SRC1 coactivator; 360,000 compounds, 0.12% hits; AID 588354; Q15788; HEK293 GAL4-SRC1 luciferase reporter, luminescence; inhibition, % at 3.6 µM;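 active means inhibition above the campaign mean plus 3 SD, with each screening campaign given its own cutoff, cut at about 60% in these data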;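 further: 0% = DMSO treated cells and 100% = gossypol at 36 µM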
SRC2 inh: inhibits human steroid receptor coactivator 2; Q15596; HEK293 GAL4-SRC2 luciferase reporter, luminescence; 370,000 compounds, 0.17% hits; AID 651957; inhibition, % at 9 µM;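 active means inhibition above the mean inhibition of all tested compounds plus 3 SD, set per campaign, cut at about 52% in these data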;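 further: 0% = DMSO treated cells and 100% = cells given Gossypol at 36 µM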
VP16 Luc counter: counter-screen for COUP-TFII antagonists: inhibitors of VP16; 2,500 compounds, 25% hits; HEK293 Gal4-VP16 luciferase reporter, luminescence; inhibition, % at 8.5 µM; shares compounds with NR2F2 inh; in the data active means inhibition above about 13%
NR2F2 inh conf: confirmation of human COUP-TFII (NR2F2) inhibitors | shares compounds with NR2F2 inh | HEK293 NGFI-A luciferase reporter, luminescence | inhibition, % at 8.5 µM | 2,500 compounds, 45% hits | AID 687008;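 active means mean inhibition over three repeats above a set limit taken from the earlier primary screen, cut at about 38% in these data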;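 further: 100% = cells given the luciferase reporter alone without the COUP-TF2 vector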
* = called active by the depositor; . = not tested or not shown. The list is not random: actives were taken first. Their share in the collection is about 1.1%.

SMILES	NCOA3 inh	GalR3 antagonist	LRH-1 inv ag	NR2F2 inh	SRC1 inh	SRC2 inh	VP16 Luc counter	NR2F2 inh conf
C[N+]1=C(N)NC2=C3CCCCC3n3c(=O)n(-c4ccccc4)c(=O)n3C2C1 (stereo unspecified)	.	.	.	11	.	8	.	.
O=C(Nc1ccc(S(=O)(=O)Nc2ccc(Cl)cc2)cc1)C1CCCO1 (stereo unspecified)	26	-6	15	26	2	13	.	.
N/C(=N\OC(=O)c1ccc2ccccc2c1)c1ccccn1	-11	-2	-1	45*	-47	38	-174	-63
COC(=O)CCn1nnc(-c2ccc(C(C)C)cc2)n1	44	1	49	86*	51	86*	83*	87*
CCOC(=O)C1CCN(S(=O)(=O)c2ccc3c(c2)N(C(C)=O)CC(C)S3)CC1 (stereo unspecified)	25	-6	14	49*	16	14	-4	25
O=C(Cc1c[nH]c2ccccc12)Nc1ccc(Nc2cccnc2)c(-c2cccc(Cl)c2)c1	.	-9	.	-18	.	-21	.	.
O=C(OC12CCCN(C1)/C(=C/c1ccncc1)C2)C1CCCCC1 (stereo unspecified)	.	.	.	67*	.	19	8	33
Cc1ccc(-n2c(SCC(=O)Nc3ccc(Oc4ccccc4)cc3)nnc2-c2ccco2)cc1	.	.	.	1	.	-2	.	.
COc1ccc(-c2cc(C)no2)cc1S(=O)(=O)NCCCN1CCCCCC1	-23	1	3	15	5	14	.	.
C=C1C[C@@H]2C[C@@H]2CN(S(=O)(=O)c2ccc(C)cc2)[C@@H]1COCc1ccccc1	.	-1	19	40*	.	-16	-8	6
CCOc1ccccc1C(=O)Nc1cc2c(cc1N1CCCC1)n(CC)c(=O)n2CC	32	-10	47	41*	24	-3	-3	22
CCCOc1ccc(C(=O)Nc2ccc(S(=O)(=O)NC3=NCCCCC3)cc2)cc1	-4	-4	31	43*	-1	3	-3	10
CCc1ccc(N(C(=O)c2snc(C(N)=O)c2N)C(C(=O)NC2CCCC2)c2ccco2)cc1 (stereo unspecified)	-7	-8	2	20	-58	-11	.	.
O=C(CCl)Nc1cc(SCC(O)CO)cc([N+](=O)[O-])c1 (stereo unspecified)	70*	9	87*	69*	28	69*	28*	73*
COc1ccc(NC(=O)c2cc(C3CCCCN3C(=O)Cc3ccc(N(C)C)cc3)on2)c(C)c1 (stereo unspecified)	1	-4	-5	14	-2	26	.	.
CC(C)CNS(=O)(=O)c1ccc(CCC(=O)N2CCN(c3ccccc3)CC2)cc1	5	-3	8	14	22	15	.	.
COc1ccc(CN2CCN(Cc3ccc4ccccc4c3)CC2)cc1OC	-8	-7	7	41*	19	33	10	30
C=CCn1c(SCC(=O)Nc2sccc2C(N)=O)nc2sc(CC)cc2c1=O	-27	-5	6	42*	10	6	1	17
COC(=O)c1cc(=O)nc(NN=C(C)C)s1	.	-7	.	9	.	19	.	.
CN(C)c1ccc(C=c2c3ccccc3n3c2cc(-c2ccccc2)[n+]3C)cc1	83*	9	91*	82*	65*	-29	21*	94*
N#Cc1c(NC(=O)CCCC(=O)O)sc2c1CCCCC2	-13	0	-27	46*	-66	61*	17*	1
CCN1CCN(/C=N/c2nc3c(s2)CCCC3)CC1	59	-9	56	51*	46	39	25*	55*
O=C(Nc1ccccc1)C1=C[C@@H](C2CCCCC2)C[C@@H](OCCCCO)O1	11	-3	15	40*	9	30	-33	13
CC(=O)N1CCC(C(=O)N2c3ccccc3N=C(c3ccc4c(c3)OCO4)C2C(=O)Nc2c(C)cccc2C)CC1 (stereo unspecified)	.	-9	-5	-23	.	-49	.	.
CCN(CC)S(=O)(=O)c1ccc(/C=C/C(=O)Nc2ccc(F)cc2F)cc1	6	-4	-4	50*	-17	-11	-34	28
SMILES	NCOA3 inh	GalR3 antagonist	LRH-1 inv ag	NR2F2 inh	SRC1 inh	SRC2 inh	VP16 Luc counter	NR2F2 inh conf
N=c1c2c(n(Cc3ccc(Cl)c(Cl)c3)c3c1CCC3)CCCC2	68*	3	96*	64*	63*	-46	16*	47*
O=C(Nc1nc2cc3c(cc2s1)OCCO3)c1cccs1	-54	1	-108	42*	-48	24	-120	-107
COc1cccc(-c2csc(N3CCN(C(=O)Nc4ccc(Cl)cc4)CC3)n2)c1	-34	-7	-32	1	-4	2	.	.
CC(C)NC[C@H](O)c1ccc(O)c(O)c1	-38	-7	3	-60	-15	-47	.	.
CCC1C(=O)C(C)(C)C(=O)OC1c1ccc([N+](=O)[O-])cc1 (stereo unspecified)	-23	-10	-2	7	-10	-1	.	.
CCN(CC)c1nc(C=Cc2ccc(N(C)C)cc2)c2nccnc2n1	1	-4	12	88*	-7	66*	-12	-4
O=C(Sc1cccc2cccnc12)c1ccc(F)cc1	.	-4	.	43*	.	-10	47*	44*
CC1CC(=O)NN=C1c1cccs1 (stereo unspecified)	21	7	10	6	-1	-17	.	.
O=C(C1CC1)N1CCN(c2ccc(F)cc2)CC1	-3	-3	-6	-1	-16	-15	.	.
O=C(c1cccc([N+](=O)[O-])c1)N1CCCC(C(=O)N2CCN(c3ccccc3)CC2)C1 (stereo unspecified)	7	1	-2	-15	-23	3	.	.
CC(C)C[C@@H]1COc2cc(Br)ccc2S(=O)(=O)N1Cc1cn(CCC2OCCO2)nn1	.	.	.	-19	.	13	.	.
COc1cccc(N2CCN(c3c4c(nc5ncnn35)CCC4)CC2)c1	-5	2	21	55*	-9	9	-7	12
